Assay outcomes: PubChem, Broad Institute
Wnt bcat act = activators of Wnt/beta-catenin signaling; Wnt/beta-catenin reporter cell assay, activator, plate reader; activation, % at 9.35 µM; actives 1.2% (n = 300,000); in the data active means activation above about 30%, passing the limit was not always enough;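 further: 0% = neutral control wells and 100% = positive control wells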
MITF TRPM1 HTS = MITF TRPM1 promoter activation in melanoma cells; SK-MEL-5 TRPM1-promoter luciferase, 24 h; % of positive control, neutral wells = 0; activation, % at 12.5 µM; AID 588334; actives 0.75% (n = 300,000);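 active means mean activation of at least 80% with every replicate also reaching 80%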;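 further: 0% = neutral control wells and 100% = parthenolide positive control wells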
GSIS activator = GLuc luminescence reporter in INS-1E cells, primary screen for activators of glucose-dependent secretion of insulin; AID 743287; INS-1E GLuc reporter insulin secretion, 2-3 h; activation, % at 16.6 µM; actives 0.61% (n = 370,000);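 active means lowest replicate activation of at least 40%, so every replicate reaches that level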;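 further: 0% = median of neutral control wells and 100% = median of IBMX positive control wells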
miR-122 sensor = inhibitors of miR-122 in Huh7 cells; Huh7 miR-122 Renilla luciferase sensor, 48 h; neutral wells = 0, positive control = 100; activation (reporter increase), % at 12.5 µM; actives 0.3% (n = 340,000); AID 602342;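 active means mean replicate activation score at least 90 and every replicate individually at or above 90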;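 further: higher luciferase means less miR-122 activity so hits act as miR-122 inhibitors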
Dyrk1A ADPGlo = blocks rat Dyrk1A kinase activity | Q63470 | ADP-Glo luminescence, NFATc1 peptide | inhibition, % at 12.5 µM | actives 0.43% (n = 310,000) | AID 504441;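 further: plate controls were vehicle with enzyme for no effect and no enzyme for full effect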
NSD2 HMT inh = NSD2 (human) methyltransferase inhibition; O96028; NSD2 peptide methylation, AlphaScreen, 120 min; inhibition, % at 12.5 µM; actives 0.54% (n = 310,000)
An asterisk follows results filed as active; ? = inconclusive; . = not tested or not shown; ! = repeats disagree; [ ] = another dose, or the depositor's remark. Rows were chosen to be rich in hits. Some 2.4% of all compounds tested hit in one or more screens of this group. Unless noted, no stated cut-off is given here; in the data, active means inhibition above about 50%; inactive means the rest.

SMILES | Wnt bcat act | MITF TRPM1 HTS | GSIS activator | miR-122 sensor | Dyrk1A ADPGlo | NSD2 HMT inh
O=C1c2cccc3c(N4CCCCC4)ccc(c23)C(=O)N1CCO | 53* | 59 | . | -4 | -3 | -13
CCOC(=O)C1=C(C)N=c2s/c(=C3\C(=O)Nc4ccccc43)c(=O)n2C1c1ccc2c(c1)OCO2 (stereo not drawn) | . | . | . | 91* | -1 | 0
Cc1noc(C)c1S(=O)(=O)N(C)C[C@H]1Oc2ccc(NC(=O)c3ccncc3)cc2C(=O)N([C@H](C)CO)C[C@@H]1C | . | . | 20 | . | . | .
Cc1ccc(S(=O)(=O)N[C@H]2CC[C@H](CC(=O)NCCCN(C)C)O[C@@H]2CO)cc1 | . | . | 8 | . | . | .
O=C(Nc1ccc(N2CCOCC2)c(Cl)c1)c1ccc(-n2cnnc2)cc1 | -5 | -9 | 2 | . | 3 | 1
O=C(Nc1ccc(NC(=O)C2CC2)nc1)c1cnccn1 | 49* | 6 | 7 | -5 | -1 | -3
COc1cc(Cl)ccc1OCc1cc(C(=O)N2CCCCCC2)no1 | 1 | 22 | -15 | -1 | 1 | -12
O=C(Nc1cccc(Cl)c1)Nc1cccc(Cl)c1 | 4 | 46 | . | -5 | 3 | -2
CN1CCN(C(=O)[C@H]2[C@H](CO)[C@H]3Cn4c(ccc(C5=CCCCC5)c4=O)[C@@H]2N3S(C)(=O)=O)CC1 | . | . | 4 | . | . | .
Cc1ccc(C)c(OCC(=O)N/N=C/c2c(C)nn(-c3ccccc3)c2Cl)c1C | -5 | 9 | 297* | . | 0 | -5
Cc1nc(NC(C)C)c2cnn(CCc3ccccc3)c2n1 | . | 98* | 13 | 4 | -5 | -4
O=C(NC1=NCCS1)c1cccc(F)c1 | 7 | . | 6 | -1 | . | -2
O=C(CNC(=O)c1ccccc1)OC1CCCCC1 | 47* | 47 | -1 | . | -4 | -12
C=CCNC(=O)/C(C#N)=C/c1cn(-c2ccccc2)nc1-c1ccc(OC)c([N+](=O)[O-])c1 | -10 | 18 | -30 | 147* | -1 | -3
O=C(Nc1ccc2c(c1)CCC2)c1ccc(Br)o1 | 42* | 32 | . | -2 | 1 | -3
C/C(=N\NC(=O)c1nnn(-c2nonc2N)c1CN(C)c1ccccc1)c1cccnc1 | 34* | -1 | -5 | 0 | 6 | 8
C[C@H]1CCCCO[C@H](CN(C)C(=O)Cc2ccccc2)[C@@H](C)CN([C@@H](C)CO)C(=O)c2cc(NC(=O)CCCN(C)C)ccc2O1 | . | . | -2 | 3[16.7 µM] | . | .
Cc1ccnc2nc(C(=O)Nc3nc4ccccc4s3)nn12 | 38* | 15 | 7 | 21 | 5 | 4
Cc1ccc(NC(=O)CSc2nnc3ccccn23)c(Cl)c1 | 1 | . | 4 | -1 | . | -2
C[C@@H]1CN([C@H](C)CO)C(=O)c2cc(N(C)C)ccc2O[C@@H](C)CCCCO[C@@H]1CN(C)C(=O)Nc1cccc2ccccc12 | . | . | -11 | -2[16.7 µM] | . | .
CO[C@@H]1CN(C)C(=O)c2cc(NC(=O)Nc3ccc(F)cc3)ccc2OC[C@H](C)NC[C@@H]1C | . | . | 16 | -3[16.7 µM] | . | .
O=C(N=Nc1c(O)n(Cc2ccccc2)c2ccccc12)c1ccc(O)cc1 | . | 150* | 15 | -10 | 1 | 2
Cc1cccc(OCC(=O)O/N=C(\N)c2ccccn2)c1 | 12 | 99* | 1 | -2 | -2 | .
CC1(C(=O)Nc2nc3ccccc3s2)CC1(Br)Br (stereo not drawn) | 14 | 83* | 7 | -3 | 27 | 3
COc1ccccc1-c1ccc2c(c1)[C@@H]1[C@@H](CCN1S(=O)(=O)c1cccc(F)c1)[C@H](CO)N2 | . | . | 3 | -3[16.7 µM] | . | .
SMILES | Wnt bcat act | MITF TRPM1 HTS | GSIS activator | miR-122 sensor | Dyrk1A ADPGlo | NSD2 HMT inh
CCOc1ccc2nc(NC(=O)c3ccco3)sc2c1 | 14 | 5 | 25 | -3 | 16 | -3
CCOc1ccc(CSC2=NCCN2)cc1Cl | -2 | . | . | 277* | 5 | -2
Cc1[nH]c2ccc(C(=O)NC3CCC(C)CC3)cc2c1C (stereo not drawn) | 28 | 85* | 10 | 32 | -2 | 2
Fc1ccccc1CSc1nnc(-c2cccs2)o1 | 42* | 106* | 11 | . | -5 | -4
CCOC(=O)Cc1csc(NC(=O)c2cccc([N+](=O)[O-])c2)n1 | 1 | 15 | 179* | 4 | 3 | 1
Cn1c2ccccc2c(=O)c2ccc(NCCc3cccs3)cc21 | ? | 95* | 8 | 2 | 22 | .
C[C@H]1CN([C@@H](C)CO)C(=O)Cc2cc(NS(=O)(=O)c3ccc(Cl)cc3)ccc2O[C@@H]1CN(C)Cc1ccc(Oc2ccccc2)cc1 | . | . | -13 | 0[16.7 µM] | . | .
Nc1nc2ccc(Cl)cc2cc1C(=O)NCCc1ccc(Cl)cc1Cl | 0 | . | 62* | . | . | .
COc1ccccc1Oc1ncnc2c1cnn2-c1ccccc1 | 10 | 91* | 38 | -3 | -3 | -3
COc1ccc(NC(=O)Nc2ccc(Br)cn2)cc1 | 27 | 87* | 6 | . | 5 | -4
CCNC(=O)C[C@H]1CC[C@@H]2[C@@H](COc3ccc(NC(=O)Nc4ccc(C)cc4)cc3C(=O)N2C)O1 | . | . | 2 | -3[16.7 µM] | . | .
COC(=O)/C=C1\SC(=Nc2ccc(Cl)c(Cl)c2)NC1=O | 0 | -11 | 9 | 7 | 1 | 0
Cc1ncc(N=Nc2ccc(F)cc2)c(-c2ccc(Cl)cc2)n1 | -4 | -9 | 59* | -5 | 9 | 2
COc1ccc(NC(=O)COC(=O)C23CC4CC(CC(O)(C4)C2)C3)cc1Cl | 39* | 86* | -13 | -16 | . | .
Cc1csc2nc(CSc3nc4ccccc4o3)c(Br)n12 | . | 91* | . | -3 | -2 | -2
Cc1noc(C)c1C(=O)Nc1nc(-c2cccs2)cs1 | 30* | 42 | -12 | 10 | . | -2
CO[C@@H]1CN(C)C(=O)c2ccc(NC(=O)Nc3ccccc3F)cc2OC[C@@H](C)N(C(=O)c2cnccn2)C[C@H]1C | . | . | -7 | . | . | .
Cc1ccc(NC(=O)c2ccccc2)cc1 | . | . | 21 | -11 | 2 | -3
COc1cccc(-c2nnn(CC(C)=O)n2)c1 | . | 82* | -2 | 5 | 19 | -1
CC(C)(C)c1ccc(CCC2OCC(C[N+]3(C)CCOCC3)O2)cc1 (stereo not drawn) | 31* | . | 3 | -4 | . | -4
O=C(O)c1cc(/C=C/c2ccc(N3CCOCC3)cc2)nc2ccccc12 | 3 | 6 | 0 | . | 6 | 0
COc1cccc(C(=O)O/N=C(\N)c2ccc([N+](=O)[O-])cc2)c1OC | . | 84* | . | 4 | 5 | -2
CCN1CCN(C2=C(NS(=O)(=O)c3ccc(C)cc3)C(=O)c3ccccc3C2=O)CC1 | 1 | -67 | -5 | 5 | -3 | 51*
C[C@@H]1CN([C@@H](C)CO)C(=O)c2cc(NC(=O)C3CCCCC3)ccc2O[C@@H]1CN(C)Cc1ccc(C(F)(F)F)cc1 | . | . | -26 | -3[16.7 µM] | . | .
COc1cc(SC)ccc1C(=O)Nc1ccc(Br)cn1 | -4 | -56 | . | 5 | 2 | 28
